According to the supplement of paper PMC8728848:
This is one part of a sample in which the strongest signals are shown more often than they occur.

Tests used:
Assay in all cases: glycan array binding signal (z-score within array); higher = stronger binding
Conditions in all cases: glycan notation: IUPAC condensed, linker removed
[1] = biological target: Fuc(a1-2)Gal
How it was run: (§1)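 Negative Z-scores can be read as non-binding. The Z-score is calculated within each array and then averaged across arrays of one protein sequence at different concentrations or buffers and across linkers. Arrays, 3228 in all, were curated from the Consortium for Functional Glycomics database and kept only where the protein sequence was available.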

[2] = biological target: Fuc(a1-2)Gal(b1-3)GalNAc(b1-3)Gal(a1-4)Gal(b1-4)Glc
How it was run: as §1

[3] = biological target: Fuc(a1-2)Gal(b1-4)Glc6S
How it was run: as §1

[4] = biological target: Fuc(a1-2)Gal(b1-4)GlcNAc(b1-3)Gal(b1-4)GlcNAc
How it was run: as §1

[5] = biological target: Fuc(a1-2)Gal(b1-4)GlcNAc6S
How it was run: as §1

[6] = biological target: Fuc(a1-2)[GalNAc(a1-3)]Gal(b1-3)GlcNAc(b1-2)Man(a1-3)[Fuc(a1-2)[GalNAc(a1-3)]Gal(b1-3)GlcNAc(b1-2)Man(a1-6)]Man(b1-4)GlcNAc(b1-4)GlcNAc
How it was run: as §1

[7] = biological target: Fuc(a1-2)[GalNAc(a1-3)]Gal(b1-4)GlcNAc(b1-3)Gal(b1-4)GlcNAc(b1-3)Gal(b1-4)GlcNAc
How it was run: as §1

[8] = biological target: Fuc(a1-3)GlcNAc
How it was run: as §1

[9] = biological target: Gal(a1-3)Gal(b1-4)Glc
How it was run: as §1

[10] = biological target: Gal(a1-3)Gal(b1-4)GlcNAc
How it was run: as §1

[11] = biological target: Gal(a1-3)GalNAc
How it was run: as §1

[12] = biological target: Gal(b1-3)GalNAc(a1-3)[Fuc(a1-2)]Gal(b1-4)GlcNAc
How it was run: as §1

[13] = biological target: Gal(b1-3)GlcNAc
How it was run: as §1

[14] = biological target: Gal(b1-3)[Fuc(a1-4)]GlcNAc
How it was run: as §1

[15] = biological target: Gal(b1-3)[Fuc(a1-4)]GlcNAc(b1-3)Gal(b1-4)GlcNAc
How it was run: as §1

[16] = biological target: Gal(b1-4)GalNAc(b1-3)[Fuc(a1-2)]Gal(b1-4)GlcNAc
How it was run: as §1

[17] = biological target: Gal(b1-4)Glc6S
How it was run: as §1

[18] = biological target: Gal(b1-4)GlcNAc(b1-2)Man(a1-3)[Gal(b1-4)GlcNAc(b1-2)Man(a1-6)]Man(b1-4)GlcNAc(b1-4)[Fuc(a1-6)]GlcNAc
How it was run: as §1

[19] = biological target: Gal(b1-4)GlcNAc(b1-2)Man(a1-6)[GlcNAc(b1-2)Man(a1-3)]Man(b1-4)GlcNAc(b1-4)GlcNAc
How it was run: as §1

[20] = biological target: Gal(b1-4)GlcNAc(b1-3)[Gal(b1-4)GlcNAc(b1-6)]GalNAc
How it was run: as §1

[21] = biological target: Gal3S(b1-4)[Fuc(a1-3)]Glc6S
How it was run: as §1

[22] = biological target: GalNAc(a1-3)GalNAc(a1-3)Gal(a1-4)Gal(b1-4)GlcNAc
How it was run: as §1

[23] = biological target: GalNAc(b1-3)Gal(a1-4)Gal(b1-4)GlcNAc(b1-3)Gal(b1-4)Glc
How it was run: as §1

[24] = biological target: GlcNAc(a1-4)Gal(b1-4)GalNAc
How it was run: as §1

[25] = biological target: GlcNAc(a1-4)Gal(b1-4)GlcNAc(b1-3)Gal(b1-4)[Fuc(a1-3)]GlcNAc(b1-3)Gal(b1-4)[Fuc(a1-3)]GlcNAc
How it was run: as §1

[26] = biological target: GlcNAc(b1-2)Man(a1-3)[GlcNAc(b1-2)Man(a1-6)]Man(b1-4)GlcNAc(b1-4)[Fuc(a1-6)]GlcNAc
How it was run: as §1

[27] = biological target: GlcNAc3Prop(b1-4)GlcNAc
How it was run: as §1

[28] = biological target: Man(a1-2)Man(a1-6)[Man(a1-3)]Man(a1-6)[Man(a1-2)Man(a1-2)Man(a1-3)]Man
How it was run: as §1

[29] = biological target: Neu5Ac(a2-3)Gal(b1-3)GlcNAc(b1-3)GalNAc
How it was run: as §1

[30] = biological target: Neu5Ac(a2-3)Gal(b1-4)[Fuc(a1-3)]GlcNAc(b1-3)GalNAc
How it was run: as §1

[31] = biological target: Neu5Ac(a2-6)Gal(b1-4)GlcNAc(b1-2)Man(a1-6)[Gal(b1-4)GlcNAc(b1-2)Man(a1-3)]Man(b1-4)GlcNAc(b1-4)GlcNAc
How it was run: as §1

[32] = biological target: Neu5Ac(a2-6)Gal(b1-4)GlcNAc(b1-3)Gal(b1-4)[Fuc(a1-3)]GlcNAc(b1-3)Gal(b1-4)[Fuc(a1-3)]GlcNAc
How it was run: as §1

[33] = biological target: Neu5Gc(a2-6)Gal(b1-4)GlcNAc
How it was run: as §1

B1: SRS2 (Toxoplasma gondii), O15695 (protein)
chain: MATRASLARQKTGAACLAVLTASPSVVAAKPWKRWVGVSVILASAFAVGVSAGPPYRYEPEKFTCRPKKGILSQWVSLLYQVQHNITFACEEATPVPTTLISEEHGLMVCAENMTPEECEANPAPLSAFLPGATKEWVTGDSVLTGLKISVPESQYPANAKSFRVGCRHNTKTGNTCMLTIHVEPRDPAVERQEARCSYTENSTLPKIFVTKDSNTMTLACGPHGAPMPESYTENYCSTPDTCDEKPFTSVIPGYLSKWFFGDPKSPLGARVRIPPEQIPSSPQINYFGCTGPTEGEGPKYNCTVPVPLGGGDPSEGSRPGGGSGGGKRGGGQGGGGSLAGFDFRQGSARHSLPSRMALSASALLAMTALAY
glycan array binding signal (z-score) [1]: 0.535 | glycan array binding signal (z-score) [2]: 0.231 | glycan array binding signal (z-score) [3]: 0.222 | glycan array binding signal (z-score) [4]: 0.699 | glycan array binding signal (z-score) [5]: 0.345 | glycan array binding signal (z-score) [6]: -0.13 | glycan array binding signal (z-score) [7]: 0.391 | glycan array binding signal (z-score) [8]: 0.522 | glycan array binding signal (z-score) [9]: -0.428 | glycan array binding signal (z-score) [10]: 0.159 | glycan array binding signal (z-score) [11]: 0.369 | glycan array binding signal (z-score) [12]: -0.437 | glycan array binding signal (z-score) [13]: -0.506 | glycan array binding signal (z-score) [14]: -0.246 | glycan array binding signal (z-score) [15]: -0.495 | glycan array binding signal (z-score) [16]: -0.802 | glycan array binding signal (z-score) [17]: -0.35 | glycan array binding signal (z-score) [18]: 1.54 | glycan array binding signal (z-score) [19]: 1.51 | glycan array binding signal (z-score) [20]: 6.82 | glycan array binding signal (z-score) [21]: 2.13 | glycan array binding signal (z-score) [22]: 0.55 | glycan array binding signal (z-score) [23]: -0.134 | glycan array binding signal (z-score) [24]: -0.448 | glycan array binding signal (z-score) [25]: 2.07 | glycan array binding signal (z-score) [26]: 14.3 | glycan array binding signal (z-score) [27]: 0.829 | glycan array binding signal (z-score) [28]: 0.304 | glycan array binding signal (z-score) [29]: 1.3 | glycan array binding signal (z-score) [30]: 1.72 | glycan array binding signal (z-score) [31]: -0.203 | glycan array binding signal (z-score) [32]: 0.576 | glycan array binding signal (z-score) [33]: -0.03
